Reference: the supplement of paper PMC9492666

Test system: MDA-MB-231
Experiment: relative cell viability, compound + RSL3, vs DMSO (fraction of DMSO control); higher = less growth inhibition
Conditions: 72 h
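Also: breast cancer cell viability read out with the CCK-8 kit after co-treatment of each compound with the ferroptosis inducer RSL3.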

SMILES	relative cell viability
Cc1ccc(C)c(OCCCC(C)(C)C(=O)O)c1 [Gemfibrozil] + COC(=O)c1ccc([C@H]2c3[nH]c4ccccc4c3C[C@H](C(=O)OC)N2C(=O)CCl)cc1 [RSL3]	0.523
O=C(/C=C/c1ccc(/C=C/C(=O)Nc2ccc(C3=NCCN3)cc2)cc1)Nc1ccc(C2=NCCN2)cc1 + COC(=O)c1ccc([C@H]2c3[nH]c4ccccc4c3C[C@H](C(=O)OC)N2C(=O)CCl)cc1 [RSL3]	0.378
COc1ccc(N(C(=O)Nc2c(C)cccc2C)c2cc(Nc3ccc(N4CCN(C)CC4)cc3)ncn2)c(OC)c1 + COC(=O)c1ccc([C@H]2c3[nH]c4ccccc4c3C[C@H](C(=O)OC)N2C(=O)CCl)cc1 [RSL3]	0.576
CCC1C(O)C2C3CCC(C(C)CCO)C3(C)CCC2C2(C)CCC(O)CC12 (centres undefined) + COC(=O)c1ccc([C@H]2c3[nH]c4ccccc4c3C[C@H](C(=O)OC)N2C(=O)CCl)cc1 [RSL3]	0.364
